Measured values reported in PubChem BioAssay.
A number with no mark means an inactive call. How the calls were made is not given here.

Biological target: Pantothenate synthetase (Mycobacterium tuberculosis (strain ATCC 25618 / H37Rv)) (UniProt P9WIL5)
Experiment: Recombinant Mtb pantothenate synthetase (PanC) inhibitors, coupled enzyme, confirmatory (AID 375);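 further: 0% = full reaction with vehicle and 100% = no enzyme background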
Details: coupled enzyme assay; at 10 µM, stronger effect = higher value

Sequence of Pantothenate synthetase (Mycobacterium tuberculosis (strain ATCC 25618 / H37Rv)) (P9WIL5 whole entry, looked up): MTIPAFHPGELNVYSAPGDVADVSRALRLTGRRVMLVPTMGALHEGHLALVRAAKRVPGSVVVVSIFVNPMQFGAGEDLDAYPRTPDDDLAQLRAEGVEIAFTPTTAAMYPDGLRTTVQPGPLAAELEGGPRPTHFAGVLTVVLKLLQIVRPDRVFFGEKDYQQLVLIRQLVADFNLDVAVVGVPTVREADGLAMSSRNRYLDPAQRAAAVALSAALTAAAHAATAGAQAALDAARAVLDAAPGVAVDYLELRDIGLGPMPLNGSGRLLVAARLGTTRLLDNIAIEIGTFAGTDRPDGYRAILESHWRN

SMILES	inhibition [%]
O=C(COc1ccccc1)Nc1nc2ccccc2[nH]1	0
CCc1c(C)nc2ncnn2c1NCCc1ccc(OC)c(OC)c1	0
Cc1nnc(SCCn2c(Br)nc3c2c(=O)n(C)c(=O)n3C)s1	1
CCC1CCCCN1C(=O)Cn1c(C(=O)OC)cc2sc(Cl)cc21 (stereo not given)	0
CN1[C@@H](CC(=O)c2ccccc2)CCC[C@H]1C[C@H](O)c1ccccc1	8
CCC(=O)Nc1cc2nn(-c3ccccc3)nc2cc1Cl	0
N#CC1=C(SCc2ccccc2)NC(=O)C(C#N)C12CCCC2 (stereo not given)	2
C[C@]12CCC(=O)C=C1CC[C@@H]1[C@@H]2C(=O)C[C@@]2(C)[C@H]1CC[C@]2(O)C(=O)CO	0
CCCCOc1ccc(S(=O)(=O)n2c(C)nc3ccccc32)cc1	0
CCn1nnnc1NCc1cccn1C	5
Cc1ccc(CSC2=NCCN2C(=O)C2CC2)cc1	2
CCN(CC)CC(C)CNC(=O)CC(C(=O)N1CCc2ccccc21)n1ccnc1 (stereo not given)	2
CCCN1CCN(CCCNC(=O)C2CCCN(c3nc4ccc(OCC)cc4s3)C2)CC1 (stereo not given)	1
Cc1ccc(S(=O)(=O)N2CCN(C(=O)N3CCOCC3)C2C)cc1 (stereo not given)	0
O=C(C1CCCN1S(=O)(=O)c1cccc2cccnc12)N1CCn2c1nc1ccccc12 (stereo not given)	6
COc1ccccc1CNC(=O)C1CCCN(S(=O)(=O)c2cnc[nH]2)C1 (stereo not given)	0
Cc1ccc(Cn2c(NCCc3ccccc3)nc3c2c(=O)n(C)c(=O)n3C)cc1	4
CCOc1ccc2c(O)csc2c1	0
CC1CCCCN1CCNC(=O)C1CCN(S(=O)(=O)c2cccc3cccnc23)CC1 (stereo not given)	0
CCOC(=O)c1sc(NC(=O)CSc2nnc3c4ccccc4n(CC)c3n2)nc1C	3

SMILES	inhibition [%]
COc1cccc(C(=O)N2CCCC(c3nc(-c4cccs4)no3)C2)c1 (stereo not given)	0
CS(=O)(=O)N(CC(=O)Nc1ccc2c(c1)OCCO2)Cc1ccccc1	2
CCCn1c2ccccc2c2nnc(SCC(=O)OCC)nc21	6
CCC(C)(C)n1nnnc1C(c1ccc(OC)c(OC)c1)N1CCN(c2ccc(F)cc2)CC1 (stereo not given)	0
CC(=O)Nc1nnc(S(N)(=O)=O)s1	0
Cc1cc(C)c(C)c(OCC(=O)NCC2CCCO2)c1 (stereo not given)	0
Cc1nc(Sc2cccn2C)c(C(F)(F)F)c(=O)[nH]1	0
Cc1ccc(-n2c(-c3ccncc3)nnc2-c2cccs2)cc1	1
O=C(NCCN1CCN(c2ccccc2)CC1)c1ccc(NC(=O)C2CCCO2)cc1 (stereo not given)	2
CCOc1ccccc1N(C(=O)c1ccco1)C(C(=O)NC1CCCC1)c1cccnc1 (stereo not given)	0
CCN(CC)C(=O)c1sc2nc(-c3cccs3)cc(-c3cccs3)c2c1N	0
CCOc1ccc(OCc2cccc(C(=O)N3CCCC3)c2)cc1	6
COc1cc(NC(=O)C2C3C=CC(C3)C2C(=O)O)c(OC)cc1Cl (stereo not given)	0
COCCN(CCOC)Cc1c(C)[nH]c2ccccc2c1=O	0
O=c1oc2ccccc2cc1NCc1ccccc1O	0
COC(=O)c1ccccc1NC(=O)c1noc2c1CCC2	0
CCOC(=O)c1cccnc1SCC(=O)NC(C)CC (stereo not given)	0
O=C1c2ccccc2NC(c2ccco2)N1O (stereo not given)	5
Cc1nn(Cc2ccccc2)c(C)c1NC(=O)CCC(=O)O	2
Cc1ccccc1Cn1ccc(NC(=O)c2cnn3c(C(F)(F)F)cc(-c4ccco4)nc23)n1	5
